Hits are enriched below; roughly 9% of the tested compounds scored in any of these assays.
JMJD2A Tudor: JMJD2A Tudor domain (human) inhibition; O75164; AlphaScreen JMJD2A-Tudor / H3K4me3 peptide binding; Potency, µM (titrated, usually from 114 µM), hits mostly inhibitors; hit rate 4.4% among 390,000; AID 504339; also: nearly all actives have a fitted effect of over 50% in size
G9a block: blocks human histone lysine methyltransferase G9a; Q96KQ7; G9a H3K9 monomethylation, AlphaScreen, 2 h; Potency, µM (series often up to 102 µM), hits mostly inhibitors; hit rate 8.8% among 350,000; also: nearly all actives have a fitted effect of over 75% in size
Target sequence (Q96KQ7 913-1193 limits assumed): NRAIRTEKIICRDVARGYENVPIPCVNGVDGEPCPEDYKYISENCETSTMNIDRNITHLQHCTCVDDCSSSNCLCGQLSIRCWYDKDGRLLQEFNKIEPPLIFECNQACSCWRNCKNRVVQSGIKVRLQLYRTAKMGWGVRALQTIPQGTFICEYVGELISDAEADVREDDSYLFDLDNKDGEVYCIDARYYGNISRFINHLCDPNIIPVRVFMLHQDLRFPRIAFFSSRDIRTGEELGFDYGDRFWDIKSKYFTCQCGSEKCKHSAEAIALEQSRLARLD
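Chemiluminescent proximity detection of H3K9 monomethylation, read after 10 min bead incubation in the dark. Reaction: 20 nM G9a, 500 nM biotin-H3K9 peptide, 20 uM SAM cofactor, 2 h, room temperature, following 15 min enzyme-compound preincubation.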
BAZ2B inh: inhibitors of human BAZ2B bromodomain | Q9UIF8 | AlphaScreen BAZ2B-H3K14Ac peptide displacement | Potency, µM (top dose mostly 114 µM), actives largely listed as inhibitors | hit rate 4.4% among 360,000; also: nearly all actives have a fitted effect of over 60% in size
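AlphaScreen luminescence quantifies BAZ2B engagement of H3K14Ac peptide; the protein and biotinylated peptide are both at 50 nM final, buffer PBS pH 7.4 with 0.01% Tween-20, all steps at room temperature.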
ALOX12 inh: inhibitors of human 12S-lipoxygenase ALOX12 | purified 12hLO, xylenol orange hydroperoxide absorbance | P18054 | hit rate 1.1% among 580,000 | AID 1671190 | Potency, µM (titrated, usually from 108 µM), actives largely listed as inhibitors
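Purified human 12hLO (150 nM final) in 25 mM Hepes, 0.01% Triton X-100, pH 7.0 was preincubated 15 min at room temperature with compound. Then 40 uM arachidonic acid was added, 30 min. Hydroperoxide was read by Fe-XO absorbance ratio 573/405 nm.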
PLK1 PBD block: inhibitors of human PLK1 polo-box domain binding; P53350; Plk1 PBD binding of FITC phosphopeptide, fluorescence polarization; Potency, µM, actives largely listed as inhibitors; hit rate 2.8% among 360,000; also: series mostly up to about 57 µM; nearly all actives have a fitted effect of over 65% in size
HP1b chromo inh: blocks HP1-beta chromodomain binding to methylated histone tails. P83916. Potency, µM (highest dose often 114 µM), most hits filed as inhibitors. hit rate 0.56% among 390,000. AlphaScreen HP1-beta / biotin-H3K9me3 peptide binding; also: nearly all actives have a fitted effect of over 70% in size
Target sequence (P83916 whole entry, looked up): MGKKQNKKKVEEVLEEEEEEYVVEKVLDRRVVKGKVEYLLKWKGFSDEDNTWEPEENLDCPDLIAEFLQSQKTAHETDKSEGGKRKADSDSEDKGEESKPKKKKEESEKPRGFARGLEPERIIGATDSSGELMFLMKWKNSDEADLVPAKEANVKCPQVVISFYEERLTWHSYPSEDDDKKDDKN
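HP1-beta protein (50 nM final) preincubated 30 min at room temperature with biotinylated H3(1-18)K9me3 peptide (50 nM) in PBS pH 7.4, 0.01% Tween-20, then compound added for 30 min. AlphaScreen streptavidin donor/nickel chelate acceptor beads (10 ug/mL final), 30 min dark, luminescence read.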
Each line names hits and unclear results; the compound was inactive in the other large screens. Calls follow the shape of the dose curve; as a rule, active = well fitted curve in the direction sought with a large enough effect; inconclusive = small, poorly fitted or top-dose-only effect, or another doubt; inactive = no such curve, though single readings can be large; an effect the other way counts as inactive or inconclusive.

O=[N+]([O-])c1cc(C(F)(F)F)ccc1NCCNC(=S)Nc1ccc(Cl)cc1	JMJD2A Tudor inconclusive, G9a block 28µM, BAZ2B inh 20µM, ALOX12 inh 40µM
CCN(CC)c1ccc(/C=N/NS(=O)(=O)c2ccc(Cl)cc2)cc1	ALOX12 inh 32µM (no result: JMJD2A Tudor, G9a block, BAZ2B inh, PLK1 PBD block, HP1b chromo inh)
Oc1cccc(Nc2ccccc2)c1	BAZ2B inh inconclusive
O=C(O)c1c2c(nc3ccc(F)cc13)CCC2	ALOX12 inh inconclusive
CCCCCCCCN1C(=O)[C@@H](CC(=O)NCCCOCCCC)C[C@@]2(C(=O)OC)C1=C[C@H](C(C)(C)C)O[C@@H]2C	none (no result: JMJD2A Tudor, G9a block, BAZ2B inh, PLK1 PBD block, HP1b chromo inh)
CC1=C(c2ccc(C(C)C)cc2)S(=O)(=O)N=C1N1CCC(C(=O)NCc2ccco2)CC1	none (no result: PLK1 PBD block)
CC(=O)c1ccc(OCCCC(=O)n2nnc3ccccc32)cc1	JMJD2A Tudor 79µM, PLK1 PBD block 21µM
NN1C(=O)/C(=C\c2ccco2)SC1=S	JMJD2A Tudor inconclusive, G9a block 25µM, BAZ2B inh 45µM, ALOX12 inh inconclusive
O=C(c1ccc(O)cc1)c1ccc(F)cc1	none (no result: JMJD2A Tudor, G9a block, BAZ2B inh, PLK1 PBD block, HP1b chromo inh)
Cc1ccc(C2CC(=O)NC(SCc3ccccc3)=C2C#N)o1 (stereo unspecified)	JMJD2A Tudor inconclusive, G9a block inconclusive, BAZ2B inh 31.6µM (no result: ALOX12 inh)
CCOC(=O)C(C)Sc1ccc2nnc(-c3ccc(F)cc3)n2n1 (stereo unspecified)	G9a block 7.9µM, ALOX12 inh inconclusive, PLK1 PBD block inconclusive
O=C(Nc1nc(-c2ccc(Cl)s2)cs1)c1ccccc1	none
CCCCCCCCCCCC(=O)NC(Cc1ccc(OC)c([N+](=O)[O-])c1)C(=O)O (stereo unspecified)	G9a block 28.2µM, ALOX12 inh inconclusive, PLK1 PBD block inconclusive
CN(C)CCN(Cc1ccco1)C(=O)c1oc2ccccc2c1NC(=O)c1cccc(F)c1	JMJD2A Tudor inconclusive (no result: PLK1 PBD block)
CCCCNC(=O)c1onc(CSc2nc3ccccc3[nH]2)c1C(=O)NCCCC	G9a block 70.8µM
O=C(COC(=O)CC1Sc2ccccc2NC1=O)NCc1ccccc1 (stereo unspecified)	G9a block inconclusive, ALOX12 inh inconclusive
Nc1ccc(Sc2ccccc2)nc1	none (no result: G9a block, BAZ2B inh)
CCCc1ccc(C(C)NC(=S)NC2CCCCC2)cc1 (stereo unspecified)	ALOX12 inh 35µM
C/C(=N\NC(=O)c1cccc(O)c1)c1cccc(NC(=O)c2ccc(F)cc2)c1	none
CCOC(=O)c1cc(C#N)c(N)nc1C	none
Cc1cc([N+](=O)[O-])cc(/C=N/n2c(C)nc3ccccc3c2=O)c1O	JMJD2A Tudor inconclusive, BAZ2B inh 79µM, ALOX12 inh inconclusive
O=C(COc1ccc([N+](=O)[O-])cc1)Nc1nc(-c2ccccn2)cs1	JMJD2A Tudor 28µM, G9a block 35µM, BAZ2B inh 56µM
COc1ccc(NC(=O)CN2CCN(CC(=O)Nc3ccccc3OC)CC2)c(OC)c1	G9a block inconclusive
Cc1ccc(C2C=C(c3ccc(Cl)cc3)Nc3nc(NC(=O)c4ccco4)nn32)cc1 (stereo unspecified)	JMJD2A Tudor 79µM, G9a block 32µM, BAZ2B inh 50µM, ALOX12 inh 22µM (no result: PLK1 PBD block)
Cc1cc(C(F)(F)F)nn1Cc1n[nH]c(=S)n1Cc1ccccc1	JMJD2A Tudor inconclusive, G9a block 1.78µM, ALOX12 inh inconclusive
CCOc1ccc(CCNC(=O)c2sc3nc4n(c(=O)c3c2C)CCCC4)cc1OCC	BAZ2B inh 56.2µM (no result: PLK1 PBD block)
Cc1cccc(N=Nc2c(O)[nH]c3ccc(Br)cc23)c1	G9a block 44.7µM, ALOX12 inh inconclusive
CC(C)C1S/C(=N/N=C/c2ccco2)NC1=O (stereo unspecified)	none
CCCCSc1nc2c([nH]1)c(=S)n(C)c(=O)n2C	none (no result: G9a block, BAZ2B inh)
O=C(Nc1ccc(Cl)cc1)c1cccc(N2C(=O)C3C4CCC(C4)C3C2=O)c1 (stereo unspecified)	none
Cc1ccc(NC(=O)CSc2nccn2C)cc1F	none
CCOC(=O)N1CCC(N2C(=O)c3ccccc3C2Nc2ccc3c(c2)OCCO3)CC1 (stereo unspecified)	JMJD2A Tudor inconclusive, G9a block 50µM, BAZ2B inh inconclusive
COCc1nc(C2CCN(S(C)(=O)=O)C2)no1 (stereo unspecified)	none (no result: JMJD2A Tudor, G9a block, BAZ2B inh, PLK1 PBD block, HP1b chromo inh)
COc1ccccc1N1CCN(CCCn2c(=S)[nH]c3ccccc3c2=O)CC1	BAZ2B inh inconclusive

Assay outcomes from PubChem BioAssay.
